In PubChem BioAssay AID463173 (ICCB-Longwood Screening Facility, Harvard Medical School, 2010):
Hit rate of the full screen: of about 52,000 compounds, about 1,700 (3.3%) were called active. For the sample, actives were picked, then their nearest neighbours and some compounds at random. Values without a mark were called inactive. No stated cut-off is given here; in the data, active means survival mostly below about 52% (no sharp cut-off); inactive means mostly above about 56%.

tested on: Wild type; test: growth inhibition of S. aureus wild type versus tarO mutant, primary screen, teichoic acid synthesis inhibitors, RN4220, OD600 (AID 463173); conditions: S. aureus RN4220 wild type/DeltatarO growth, OD600, 18 h, active compounds read low, screened at 18.75 µg/mL (by protocol)

Row | Compound | survival
1 | CCOC(=O)c1cnc2c(ccc3ccccc32)c1Nc1cccc(C(F)(F)F)c1 | 37%
2 | Cn1c(C(=O)NCCc2ccccc2)cc2cc(S(=O)(=O)N3CCCCC3)ccc21 | 73%
3 | CCC(C)S(=O)(=O)c1oc(-c2cccs2)nc1S(=O)(=O)c1ccccc1 (configuration not stated) | 16%
4 | CC1CC(C)N(C(=O)c2cc(-c3ccccc3)on2)C(C)C1 (configuration not stated) | 129%
5 | COC(=O)c1ccccc1NC(=O)c1cnc2c(-c3cccc(C)c3)c(C)nn2c1C | 133%
6 | CCOc1ccc(CNC(=O)C2CCN(Cc3cc4ccccc4n3Cc3ccccc3C)CC2)cc1 | 60%
7 | CCCCS(=O)(=O)c1oc(-c2ccc(F)cc2)nc1S(=O)(=O)c1ccc(C)cc1 | 33%
8 | Cc1cccn2c(=O)cc(CSc3nnc(NC(=O)COc4ccccc4)s3)nc12 | 71%
9 | COc1cc(Cl)c(NC(=O)CN(C)S(=O)(=O)c2ccc3c(c2)CCCC(=O)N3)c(OC)c1 | 59%
10 | O=C(Nc1ccc(N2CCC(N3CCCCC3)CC2)c(C(=O)O)c1)c1ccc(Br)cc1 | 75%
11 | O=C(CSc1ncc(CO)n1Cc1ccc(Cl)cc1)NCc1ccc(F)cc1 | 14% (active)
12 | O=C(CSC1=Nc2ccccc2N=C(c2ccc(F)cc2)C1)NCc1ccc(F)cc1 | 83%
13 | COc1ccc(OC)c(NC(=O)c2sc3nc4c(cc3c2N)CCCCCC4)c1 | 70%
14 | Cc1nc(SCc2ccccc2Cl)c(C#N)c(C)c1C | -2% (active)
15 | COC(=O)c1cc2c(cc1NC(=O)c1cnn(-c3ccccc3)c1-n1cccc1)OCO2 | 80%
16 | COc1ccc(CNc2oc(-c3ccc(COc4ccc(OC)cc4)o3)nc2C#N)cc1 | 129%
17 | Cc1nc2ccccn2c(=O)c1NC(=O)c1ccc(C(F)(F)F)cc1 | -2% (active)
18 | CCCCN1C(=O)c2[nH]nc(-c3ccccc3O)c2C1c1ccc(OCc2ccccc2)c(OC)c1 (configuration not stated) | 64%
19 | O=S(=O)(c1ccc(Br)cc1)N1CCn2cccc2C1c1ccc(Br)cc1 (configuration not stated) | 65%
20 | Cc1ccc(-c2nc(CCNC(=O)C(=O)Nc3ccc(C)cc3C)cs2)cc1 | 53%
21 | O=C(Cn1ccc2cc(S(=O)(=O)N3CCCCC3)ccc21)NCCc1ccccc1Cl | -6% (active)
22 | CCOc1ccc(CNC(=O)c2cc3c(=O)n(C)c4ccccc4c3s2)cc1 | 84%
23 | COc1cccc(N2CCN(C(=O)c3c4c(nc5ccccc35)C(=O)N(C3CCCCC3)C4)CC2)c1 | 88%

Row | Compound | survival
24 | CCOc1ccc(NC(=O)N2CCC(CN3CCc4ccccc4C3)CC2)cc1 | -3% (active)
25 | Cc1ccc2[nH]c3c(=O)n(CC(=O)NC(C)C)ncc3c2c1 | 1% (active)
26 | COc1ccccc1CNC(=O)CCc1c(C)c2cc3c(C)c(C)oc3cc2oc1=O | 114%
27 | COc1ccc(-c2nc(CNC(=O)Nc3ccccc3)c(C)o2)cc1 | 84%
28 | CCOC(=O)c1c(C)[nH]c(C)c1S(=O)(=O)NCC(=O)Nc1cc(Cl)ccc1OC | -6% (active)
29 | CCc1ccc(CNC(=O)CCSCc2ccccc2F)cc1 | 70%
30 | COC(=O)c1c(NC(=O)COc2c(C)cccc2C)sc2c1CCCC2 | 6% (active)
31 | CC(C)c1ccc(C(=O)Nc2ccc(-c3nc4ccccc4s3)c(Cl)c2)cc1 | 141%
32 | Cc1nc2c(C(=O)NCc3ccccc3)c[nH]n2c(=O)c1Cc1ccccc1Cl | 22%
33 | Cc1ccc(S(=O)(=O)c2nc(-c3cccc(C)c3)oc2N2CCCCC2)cc1 | 2% (active)
34 | Cc1ccc(-c2nc(S(=O)(=O)c3ccc(F)cc3)c(N3CCN(c4ccccc4)CC3)o2)cc1 | 89%
35 | O=S(=O)(NCCc1csc2nc(-c3ccc(Cl)cc3)nn12)c1cccs1 | 72%
36 | Cc1sc2nc(SCC(=O)N(CCO)CCO)n(C3CCCCC3)c(=O)c2c1C | 106%
37 | O=C(COC(=O)c1cccc(NC(=O)c2ccc(Br)cc2)c1)c1ccc(Cl)cc1 | 93%
38 | CC(C)(C)OC(=O)N1CCC(c2c(C(=O)NCCc3ccccc3)cnn2-c2ccc(F)cc2)CC1 | 78%
39 | O=C(CSc1ncc2c(n1)-c1ccccc1N(Cc1ccccc1)S2(=O)=O)Nc1ccccc1 | -6% (active)
40 | O=C(Nc1ccc2nc(SCC(=O)N3CCCC3)sc2c1)c1ccc(F)cc1 | 87%
41 | Cc1cccc(OC(=O)c2cc(-c3ccc4c(c3)OCCO4)on2)c1C | -6% (active)
42 | Cc1cc(C)n2nc(CNS(=O)(=O)c3ccc(F)cc3)nc2n1 | 88%
43 | Cc1ccc2c(c1)c1c(c(=O)n(-c3ccccc3C)c(=O)n1CC(=O)NCC1CCCO1)n2C (configuration not stated) | 66%
44 | COc1ccccc1N1CCN(c2ncnc3c2cnn3-c2ccc(C)cc2)CC1 | 63%
45 | Cc1cccc(C(=O)NNc2ncnc3c2cnn3-c2ccc(C)cc2C)c1 | 124%
46 | O=C(Nc1ccc(Cl)c(C(F)(F)F)c1)C1CCN(S(=O)(=O)c2cccc3nonc23)CC1 | 90%

Row | Compound | survival
47 | COc1cccc(C(=O)Nc2ccccc2-c2nnc(-c3ccc(C(C)(C)C)cc3)o2)c1 | 71%
48 | Cc1ccc(CNC(=O)c2c(C)oc3ncnc(N4CCOCC4)c23)cc1 | -1% (active)
49 | CCOc1cccc(C(=O)N(Cc2ccc(C)o2)C2CCS(=O)(=O)C2)c1 (configuration not stated) | 90%
50 | COC(=O)CCN(c1ccccc1)S(=O)(=O)c1cc(-c2cc(C)no2)ccc1OC | 90%
51 | Cc1ccc(Cn2c(CCNC(=O)c3cccc(C)c3)nc3ccccc32)cc1 | 68%
52 | COc1ccc(CCNC(=O)CCc2c(C)nc3c(-c4ccc(F)cc4)c(C)nn3c2C)cc1OC | 137%
53 | CSc1ncc(C(=O)N2CCN(c3cccc(C(F)(F)F)c3)CC2)c(C)n1 | 73%
54 | Oc1ccc(NCc2ccccc2OCc2ccccc2Cl)cc1 | 82%
55 | Cc1ccccc1NC(=O)c1ccc(F)c(S(=O)(=O)N(C)Cc2ccccc2)c1 | 66%
56 | CCOc1ccccc1N(C)C(=O)c1c2c(nc3ccccc13)C(=O)N(C1CCCCC1)C2 | 90%
57 | Cc1ccc(-c2c(C(=O)NCCc3ccccc3)oc(=O)c3ccccc23)cc1 | 79%
58 | Cc1ccc(C(=O)CSc2nc3cc(C(=O)NC4CCCC4)ccc3c(=O)n2CC2CCCO2)c(C)c1 (configuration not stated) | 63%
59 | CCCn1cc(S(=O)(=O)c2ccccc2)c(=O)c2cc(F)c(N3CCCC(C)C3)cc21 (configuration not stated) | 71%
60 | CCn1c2ccccc2c2cc(NC(=O)COc3cc(C)ccc3C)ccc21 | 18%
61 | N#Cc1c(/N=C/N2CCCCC2)sc2c1CCCC2 | 89%
62 | O=C(Nc1ccc(F)cc1F)c1cccc2c1C(=O)N(C1CCCCC1)C2 | 94%
63 | O=C(O)CCc1ccc(-c2ccccc2)n1Cc1ccco1 | 103%
64 | O=C(CCc1ccccc1)Nc1ccccc1 | 105%
65 | Cc1ccc(NC(=O)CC(C)S(=O)(=O)c2ccc3c(c2)NC(=O)CO3)c(Cl)c1 (configuration not stated) | 87%
66 | Cc1cc(=O)n(Cc2c(F)cccc2Cl)c2c1c(C)nn2C | 71%
67 | Cc1cc(C)cc(NC(=O)COc2cccc3c(=O)n(C)ccc23)c1 | 72%
68 | CCOC(=O)c1cnc2ccc(Cl)cc2c1Nc1ccc(N2CCOCC2)cc1 | 0% (active)
69 | Cc1cc2nn(-c3ccccc3)nc2cc1NC(=O)c1cccc2c(Cl)cccc12 | 70%

Row | Compound | survival
70 | CCOc1ccc(N=C(c2ccccc2)N2CCOCC2)cc1 | 99%
71 | Cc1ccc(C(=O)c2cn(Cc3ccc(Cl)cc3)c3nc(C)ccc3c2=O)cc1 | 53%
72 | Cc1cccc(C)c1-n1ncc(C(=O)NCCN2CCOCC2)c1C1CCN(C(=O)OC(C)(C)C)CC1 | 75%
73 | COC(=O)C(C)n1cnc2sc3c(c2c1=O)CCCC3 (configuration not stated) | 102%
74 | Cc1ccc(-c2cnc(NC(=O)CCC(=O)N3CCCCC3)n2C)cc1 | 110%
75 | CN1CCN(C(=O)c2cnn(-c3ccc(F)cc3F)c2C2CCN(C(=O)OC(C)(C)C)CC2)CC1 | 87%
76 | COc1ccc(-c2nc(SCC(=O)NC(C)CCc3ccccc3)n[nH]2)cc1 (configuration not stated) | -1% (active)
77 | CC(C)c1ccc(NC(=O)c2ccc(CN3CC(=O)N4CCCCC4C3=O)cc2)cc1 (configuration not stated) | 90%
78 | Cc1cc(C)c(OCC(=O)Nc2cccc(-c3nc4ncccc4o3)c2)c(Br)c1 | 4% (active)
79 | O=C(NCc1ccccn1)c1cc2n(n1)C(C(F)(F)F)CC(c1ccco1)N2 (configuration not stated) | 108%
80 | Cc1ccc(-n2ncc3c(N4CCC(Cc5ccccc5)CC4)ncnc32)cc1 | 70%
81 | COC(=O)C1=C(c2ccccc2)c2ccccc2S(=O)(=O)N1CC(=O)Nc1cc(C)ccc1C | 77%
82 | CCOc1cc(CNc2ccc(O)cc2)ccc1OCc1ccc(Cl)cc1 | 10% (active)
83 | O=C(Nc1cc(-c2nc3ccccc3o2)ccc1Cl)c1ccc(Br)o1 | 65%
84 | CCOc1cccc(C(=O)Nc2cc(C)c(O)c(-c3nc4ncccc4o3)c2)c1 | 84%
85 | CC(=O)N1CCc2c(sc(NC(=O)CSc3ccccc3)c2-c2nc3ccccc3s2)C1 | 120%
86 | Cc1ccc(NC(=O)C(=O)NCC(c2ccc3c(c2)OCO3)N2CCN(c3ccccc3)CC2)cc1 (configuration not stated) | 75%
87 | Fc1ccc(NCc2nnc3n2CCCCC3)cc1Cl | 66%
88 | CCc1nc2c(cnn2-c2ccc(C)cc2)c(=O)n1-c1ccc(C)cc1 | 18% (active)
89 | Cc1cc(-c2ccccc2)n2nc(-c3ccccc3)cc2n1 | -2% (active)
90 | COc1ccc(CNc2nc(-c3ccc(Cl)cc3)nn2S(=O)(=O)c2ccc(C)cc2)cc1 | 64%
91 | Cc1ccc(NC(=O)Cn2c(=O)n(Cc3nc(C)no3)c(=O)c3cc4c(cc32)OCO4)cc1 | 90%
92 | Cc1ccc(N2CC(c3nc4ccccc4n3CCC3CCCCC3)CC2=O)cc1 (configuration not stated) | 80%
